Results as given in PubChem BioAssay.
Calls of active or inactive are those of the source. Unless noted, no rule for the calls is given here.

Columns and labels:
[1] = test system: Wnt5a (protein binding on small-molecule microarray); experiment: small molecules binding Wnt5a protein – biophysical, small-molecule microarray, 635/667 nm fluorescence, primary screen (AID 1142); details: 635 nm fluorescence, higher = more signal;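 also: fluorescence read at 667 nm with signal to noise per printed feature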
[2] = ATP-based viability of Huh7 replicon cells – cell-based, CellTiter-Glo luminescence, basal, 48 h, cytotoxicity control for HCV replication inhibitor project, primary screen (AID 1143); details: higher = more signal, called active from +8 up or from −8 down;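 also: Huh7 hepatoma cells carrying a hepatitis C replication reporter with no stimulus; test concentration not given here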
[3] = Pseudomonas biofilm growth suppression – PAO1 strain, BacTiter-Glo luminescence, LB-PBS, primary screen (AID 1144); details: P. aeruginosa PAO1 biofilm, 12 h, higher = more signal
[4] = basal CRE-LacZ reporter activity in PC12 – cell-based, unstimulated, primary screen (AID 1145); details: no forskolin, luminescence, 4.5 h, higher = more signal, called active from +8 up or from −8 down
[5] = forskolin-driven CRE-LacZ activity in PC12 – cell-based, CRE-LacZ reporter, forskolin-stimulated, primary screen (AID 1146); details: luminescence, 4.5 h, higher = more signal, called active from +8 up or from −8 down;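 also: PC12 cells with 6xCRE LacZ reporter stimulated by forskolin 10 µM; beta-galactosidase reporter signal reflecting CREB driven transcription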
[6] = molecular target: Streptavidin (Streptomyces avidinii) (UniProt P22629); experiment: compounds binding control protein streptavidin – biophysical, small-molecule microarray, 635/667 nm fluorescence, artefact control for SMM compound annotation, primary screen (AID 1147); details: higher = more signal;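 also: signal reflects streptavidin binding to arrayed compounds as a control protein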
[7] = probe aInhba binding on compound microarray – biochemical, small-molecule microarray, 635/667 nm fluorescence, primary screen (AID 1148); details: higher = more signal;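 also: score merges 667nm spot fluorescence with signal-to-noise for antibody binding to printed compounds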
Torsin-1A (Homo sapiens) [8] = molecular target: Torsin-1A (Homo sapiens) (UniProt O14656); experiment: TOR1A wild-type binding on microarray – cell lysate, small-molecule microarray, lysate, 635/667 nm, primary screen (AID 1149); details: COS7 hTOR1A-WT lysate, 635 nm fluorescence, higher = more signal
Torsin-1A (Homo sapiens) [9] = molecular target: Torsin-1A (Homo sapiens) (UniProt O14656); experiment: torsin A mutant lysate binding on microarrays – cell lysate, small-molecule microarray, COS7 lysate, 635/667 nm fluorescence, primary screen (AID 1150); details: COS7 hTOR1A mutant lysate, 635 nm fluorescence, higher = more signal;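 also: score pools 667 nm emission and signal to noise measuring lysate protein binding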
[10] = test system: Sonic hedgehog protein (Shh); experiment: Sonic hedgehog microarray binding compounds – biochemical, small-molecule microarray, 635/667 nm fluorescence, primary screen (AID 1151); details: 635 nm fluorescence, higher = more signal;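 also: Shh protein binding to compounds spotted on small-molecule microarray slides; score combines spot fluorescence intensity with signal-to-noise across triplicate slides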
[11] = optical density shifts of acrAB sulA E. coli – strain DRC41, OD650, 48 h, E. coli filamentation inducer project, primary screen (AID 1152); details: higher = more signal, called active from +8 up or from −8 down;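 also: E. coli MC1000 strain DRC41 lacking acrAB efflux pump and sulA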
[12] = probe aLefty1 binding on compound microarray – biochemical, small-molecule microarray, 635/667 nm fluorescence, primary screen (AID 1153); details: higher = more signal;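 also: score merges spot fluorescence with signal-to-noise ratio from the scanned slide images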
[13] = plasmodial surface anion channel blockers, osmotic lysis – cell-based, P. falciparum Indochina, OD700, 1 h, primary screen (AID 1154); details: P. falciparum Indochina infected RBC osmotic lysis, higher = more signal, called active from +8 up or from −8 down
[14] = plasmodial surface anion channel blockers, osmotic lysis – cell-based, P. falciparum Indochina, OD700, 2 h, primary screen (AID 1155);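 also: lysis reports solute entry through the parasite surface anion channel PSAC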; details: P. falciparum Indochina infected erythrocytes, higher = more signal, called active from +8 up or from −8 down
[15] = changes in parasitized red cell lysis, either direction – P. falciparum Indochina, OD700, 3 h, PSAC antagonist project, primary screen (AID 1156); details: P. falciparum-infected erythrocytes, osmotic lysis, higher = more signal, called active from +8 up or from −8 down
[16] = plasmodial surface anion channel blockers, osmotic lysis – cell-based, P. falciparum Indochina, OD700, 18 h, primary screen (AID 1157); details: P. falciparum Indochina infected erythrocytes, osmotic lysis OD700, 18 h; higher = more signal, called active from +8 up or from −8 down
[17] = S6 kinase pathway phospho-S6 level changes – cell-based, A549, cytoblot, luminescence, serum-stimulated, primary screen (AID 1158); details: 5 h, higher = more signal;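 also: serum-stimulated A549 lung adenocarcinoma cells; signal is phosphorylated S6 detected by cytoblot immunostaining with HRP secondary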
[18] = molecular target: NADPH oxidase 2 (Homo sapiens) (UniProt P04839); experiment: compounds shifting NOX2 Amplex Red fluorescence – cell-based, HEK293-NOX2, PMA-stimulated, NOX inhibitor project, primary screen (AID 1159); details: 45 min, higher = more signal, called active from +8 up or from −8 down; also: test concentration not given here
[19] = molecular target: NADPH oxidase 4 (Homo sapiens) (UniProt Q9NPH5); experiment: compounds shifting NOX4 Amplex Red fluorescence – cell-based, HEK293-NOX4, tetracycline-induced, NOX inhibitor project, primary screen (AID 1160); details: HEK293-NOX4, Amplex Red H2O2 fluorescence, 45 min; higher = more signal, called active from +8 up or from −8 down
[20] = molecular target: NADPH oxidase 5 (Homo sapiens) (UniProt Q96PH1); experiment: compounds shifting NOX5 Amplex Red fluorescence – cell-based, HEK293-NOX5, NOX inhibitor project, primary screen (AID 1161); details: HEK293-NOX5, ionomycin, 45 min, higher = more signal
NADPH oxidase 5 (Homo sapiens), sequence (Q96PH1 whole entry, looked up): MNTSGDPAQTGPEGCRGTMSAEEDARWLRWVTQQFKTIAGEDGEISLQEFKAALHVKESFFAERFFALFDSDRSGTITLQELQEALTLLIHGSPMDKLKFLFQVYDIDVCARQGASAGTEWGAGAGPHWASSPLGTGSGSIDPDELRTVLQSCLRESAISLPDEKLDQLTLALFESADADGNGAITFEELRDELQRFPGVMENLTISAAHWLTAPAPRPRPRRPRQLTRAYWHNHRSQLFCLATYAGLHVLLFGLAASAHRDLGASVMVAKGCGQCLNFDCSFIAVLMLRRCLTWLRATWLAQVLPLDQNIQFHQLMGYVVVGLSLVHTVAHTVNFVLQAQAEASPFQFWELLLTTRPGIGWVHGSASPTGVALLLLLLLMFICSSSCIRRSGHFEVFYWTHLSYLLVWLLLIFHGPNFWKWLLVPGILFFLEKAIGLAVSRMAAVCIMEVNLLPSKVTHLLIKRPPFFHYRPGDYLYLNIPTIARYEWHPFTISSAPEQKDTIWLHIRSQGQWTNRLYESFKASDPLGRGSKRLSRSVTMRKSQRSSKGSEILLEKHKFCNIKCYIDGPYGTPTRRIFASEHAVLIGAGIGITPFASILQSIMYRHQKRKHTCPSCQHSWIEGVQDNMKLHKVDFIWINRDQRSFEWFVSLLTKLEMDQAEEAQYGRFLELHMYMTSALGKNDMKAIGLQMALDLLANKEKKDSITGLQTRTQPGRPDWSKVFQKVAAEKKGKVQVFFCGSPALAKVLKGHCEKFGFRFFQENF

NADPH oxidase 2 (Homo sapiens), sequence (P04839 whole entry, looked up): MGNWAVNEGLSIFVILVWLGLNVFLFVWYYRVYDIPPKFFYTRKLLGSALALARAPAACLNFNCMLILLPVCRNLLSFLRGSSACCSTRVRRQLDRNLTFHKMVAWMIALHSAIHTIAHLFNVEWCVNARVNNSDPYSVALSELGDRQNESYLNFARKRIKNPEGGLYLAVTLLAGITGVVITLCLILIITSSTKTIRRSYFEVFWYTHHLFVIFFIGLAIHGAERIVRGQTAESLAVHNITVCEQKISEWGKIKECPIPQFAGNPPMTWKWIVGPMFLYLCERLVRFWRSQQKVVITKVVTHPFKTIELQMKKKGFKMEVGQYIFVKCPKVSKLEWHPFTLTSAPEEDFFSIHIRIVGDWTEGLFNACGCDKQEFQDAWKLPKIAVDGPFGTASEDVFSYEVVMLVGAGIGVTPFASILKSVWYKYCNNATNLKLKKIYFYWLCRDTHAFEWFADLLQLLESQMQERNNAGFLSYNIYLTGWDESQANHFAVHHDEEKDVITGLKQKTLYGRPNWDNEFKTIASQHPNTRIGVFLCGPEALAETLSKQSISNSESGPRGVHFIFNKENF
Streptavidin (Streptomyces avidinii), sequence (P22629 whole entry, looked up): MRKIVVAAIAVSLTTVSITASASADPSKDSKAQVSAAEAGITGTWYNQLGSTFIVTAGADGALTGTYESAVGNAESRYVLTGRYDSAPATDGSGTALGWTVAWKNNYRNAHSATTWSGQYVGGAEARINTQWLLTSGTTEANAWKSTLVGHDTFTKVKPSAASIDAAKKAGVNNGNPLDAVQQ
NADPH oxidase 4 (Homo sapiens), sequence (Q9NPH5 whole entry, looked up): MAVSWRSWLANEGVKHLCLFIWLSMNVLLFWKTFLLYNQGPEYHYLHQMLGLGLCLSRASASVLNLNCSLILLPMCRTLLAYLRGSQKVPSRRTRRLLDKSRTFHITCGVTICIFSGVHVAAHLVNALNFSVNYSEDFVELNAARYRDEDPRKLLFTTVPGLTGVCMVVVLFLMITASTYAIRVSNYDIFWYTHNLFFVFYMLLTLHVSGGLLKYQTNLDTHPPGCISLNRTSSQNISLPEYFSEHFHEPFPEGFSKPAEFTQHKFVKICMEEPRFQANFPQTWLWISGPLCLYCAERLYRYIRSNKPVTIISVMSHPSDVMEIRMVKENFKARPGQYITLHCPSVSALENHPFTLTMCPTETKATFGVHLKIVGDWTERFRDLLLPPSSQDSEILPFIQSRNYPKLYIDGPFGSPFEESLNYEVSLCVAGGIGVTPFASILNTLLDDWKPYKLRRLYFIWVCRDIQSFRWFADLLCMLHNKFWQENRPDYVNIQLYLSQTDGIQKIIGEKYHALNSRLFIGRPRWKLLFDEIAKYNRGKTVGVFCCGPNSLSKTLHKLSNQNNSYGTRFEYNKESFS
Torsin-1A (Homo sapiens), sequence (O14656 whole entry, looked up): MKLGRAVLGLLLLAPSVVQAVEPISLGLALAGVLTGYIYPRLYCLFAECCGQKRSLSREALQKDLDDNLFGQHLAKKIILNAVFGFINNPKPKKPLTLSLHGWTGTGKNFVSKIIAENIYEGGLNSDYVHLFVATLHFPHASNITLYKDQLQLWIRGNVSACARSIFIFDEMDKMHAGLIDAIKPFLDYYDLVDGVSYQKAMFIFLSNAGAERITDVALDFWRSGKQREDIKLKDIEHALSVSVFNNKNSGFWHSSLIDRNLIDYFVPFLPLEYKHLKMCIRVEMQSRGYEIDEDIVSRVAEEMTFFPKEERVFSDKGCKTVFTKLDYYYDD

Compound | composite z-score [1] | z-score [2] | z-score [3] | z-score [4] | z-score [5] | composite z-score [6] | composite z-score [7] | composite z-score (Torsin-1A (Homo sapiens) [8]) | composite z-score (Torsin-1A (Homo sapiens) [9]) | composite z-score [10] | z-score [11] | composite z-score [12] | z-score [13] | z-score [14] | z-score [15] | z-score [16] | z-score [17] | z-score [18] | z-score [19] | z-score [20]
COC(=O)[C@@H]1CC[C@H](C)[C@@H](c2ccc(C)cc2)N1C(=O)c1ccc(C=NOC[C@@H](C)[C@H](OCc2ccccc2)C(C)C)cc1 | 0.156 | -1.17 (inactive) | 0.978 (inactive) | 6.15 (inactive) | -0.207 (inactive) | 0.409 | -0.018 | 0.0707 | 0.537 | 1.28 | -1.07 (inactive) | -0.18 | 1.25 (inactive) | -1.62 (inactive) | -0.467 (inactive) | -1.35 (inactive) | 2.57 | -1.28 (inactive) | -0.428 (inactive) | 0.388
COC(=O)C=CCCc1coc(C=CCNC(=O)OC)n1 | 0.4 | -0.0328 (inactive) | -0.0662 (inactive) | 0.38 (inactive) | 0.702 (inactive) | 0.0242 | 0.432 | 0.583 | 0.205 | 1.15 | -0.747 (inactive) | 0.632 | 1.78 (inactive) | 0.713 (inactive) | 1.13 (inactive) | 0.247 (inactive) | 0.41 | 0.575 (inactive) | 0.532 (inactive) | 0.21
CC(=O)OC[C@H]1O[C@H](CCON=C2[C@H]3CCn4c(=O)n(-c5ccccc5)c(=O)n4[C@H]3[C@H](O)[C@@H]3O[C@H]23)C=C[C@@H]1OC(C)=O | 0.282 | -1.89 (inactive) | 2.23 (inactive) | -0.152 (inactive) | -0.0763 (inactive) | -0.0465 | -0.0791 | -0.299 | 0.0319 | 0.789 | 0.0711 (inactive) | 0.637 | 0.553 (inactive) | 0.0612 (inactive) | -0.192 (inactive) | 0.269 (inactive) | -0.84 | -0.564 (inactive) | 0.0641 (inactive) | -0.0303
O=C1[C@H]2[C@H]3[C@H](O)[C@H](O)CC(=NOCc4ccccc4)[C@@H]3CC[C@H]2C(=O)N1Cc1ccc2c(c1)OCO2 | 0.0098 | 0.445 (inactive) | -0.312 (inactive) | 0.0664 (inactive) | -0.174 (inactive) | 0.193 | -0.101 | 0.537 | -0.0537 | 0.643 | 0.0628 (inactive) | 0.217 | 6.28 (inactive) | 1.02 (inactive) | 1.06 (inactive) | 0.354 (inactive) | 0.0008 | 1.09 (inactive) | 0.665 (inactive) | -1.01
COC(=O)[C@H](C)NC(=O)CCC1CC(OC(=O)NCc2ccc3c(c2)OCO3)CC2(CCCC(COC(=O)NCc3cccc(C(F)(F)F)c3)O2)O1 (stereo not given in full) | -0.0362 | -0.109 (inactive) | -0.0589 (inactive) | -0.794 (inactive) | -0.631 (inactive) | 0.634 | 0.0852 | 0.703 | 0.279 | 1.28 | -0.39 (inactive) | -0.045 | 0.598 (inactive) | -0.529 (inactive) | 0.262 (inactive) | -0.239 (inactive) | 0.0036 | 1.5 (inactive) | 0.971 (inactive) | 1.15
CCOC(=O)[C@H](Cc1ccccc1)NC(=O)CCC1CC(OC(=O)NCc2cccc3ccccc23)CC2(CCCC(COC(=O)NCC(c3ccccc3)c3ccccc3)O2)O1 (stereo not given in full) | 0.177 | -1.43 (inactive) | -0.873 (inactive) | 0.286 (inactive) | 0.155 (inactive) | 0.164 | -0.154 | 0.45 | 0.0748 | 0.613 | -0.0812 (inactive) | -0.116 | 9.16 (active) | 1.24 (inactive) | -1.06 (inactive) | -0.343 (inactive) | 0.704 | 0.782 (inactive) | 0.674 (inactive) | 0.347
O=C(C=Cc1ccc2c(c1)OCO2)c1ccc(F)cc1 | 0.239 | -1.25 (inactive) | 0.583 (inactive) | 1.28 (inactive) | 0.362 (inactive) | 1.32 | 0.259 | 0.245 | -0.397 | 2.05 | -0.394 (inactive) | 0.0685 | 20.7 (active) | 3.22 (inactive) | -0.0309 (inactive) | 0.47 (inactive) | -0.41 | 1.75 (inactive) | -2 (inactive) | -1.56
CO[C@@H]1COC(=O)[C@@H](C)COC(=O)[C@@H](C)NC(=O)CC=C[C@@H]1C | 0.102 | -4.69 (inactive) | -2.01 (inactive) | -0.129 (inactive) | -0.694 (inactive) | -0.457 | -0.246 | 1.65 | 0.717 | 1.51 | -0.294 (inactive) | 0.682 | -1.15 (inactive) | -1.26 (inactive) | 0.645 (inactive) | -0.858 (inactive) | 1 | -0.675 (inactive) | -2.43 (inactive) | -2.91
COc1ccc(O[C@H]2C=C[C@@H](c3ccccc3)O[C@@H]2CON=CC[C@@H]2C=C[C@H](OC(C)=O)[C@@H](COC(C)=O)O2)cc1 | 0.0129 | -1.06 (inactive) | -0.705 (inactive) | 1.15 (inactive) | 0.222 (inactive) | 3.65 | -0.176 | -0.107 | -0.26 | 0.328 | -0.259 (inactive) | -0.0054 | 8.95 (active) | 1.95 (inactive) | 1.07 (inactive) | 0.662 (inactive) | -0.981 | -0.279 (inactive) | -2.22 (inactive) | -1.01
